Hits are enriched below; roughly 27% of the tested compounds scored in any of these assays.
Cav3 T inh = blocks human Cav3.2 T-type calcium channel; 100,000 tested, 4% active; B-score at 10 µM; AID 449739; Cav3.2-expressing cells, Fluo-4 calcium fluorescence FDSS; active compounds read low; O95180;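 active means single-dose well whose peak fluorescence ratio is a statistical outlier from its plate by either plate-standardised score or position-corrected B-score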
CYP2C9 inhib = inhibitors of human CYP2C9; P11712; 96,000 tested, 20% active; inhibition, % at 5 µM; CYP2C9 Supersomes, luciferin-H conversion, luminescence;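 active means blocking of liver enzyme CYP2C9 beyond about 50% at 5 µM, limit read from the data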
CYP2C9 act = CYP2C9 (human) activation; AID 1024; P11712; 96,000 tested, 1.4% active; recombinant CYP2C9, luciferin-H conversion, luminescence; active compounds read high; factor 1 = untreated enzyme, 0 = blocked; activation factor at 5 µM;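 active means activation factor of 2 or more for CYP2C9 at a 5 µM dose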;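 further: 0 = sulfaphenazole-blocked wells and 1 = vehicle-only wells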
CYP2C19 activ = increases human CYP2C19 enzyme activity. 96,000 tested, under 10 active. activation factor at 5 µM. recombinant CYP2C19, luciferin-H EGE luminescence; active compounds read high; 0 = fully inhibited enzyme, 1 = untreated enzyme;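 active means activation factor of at least 2 at 5 µM in the primary screen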;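 further: 0 = wells with 2.5 mM tranylcypromine and 1 = vehicle-only wells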
Target sequence (P33261 whole entry, looked up): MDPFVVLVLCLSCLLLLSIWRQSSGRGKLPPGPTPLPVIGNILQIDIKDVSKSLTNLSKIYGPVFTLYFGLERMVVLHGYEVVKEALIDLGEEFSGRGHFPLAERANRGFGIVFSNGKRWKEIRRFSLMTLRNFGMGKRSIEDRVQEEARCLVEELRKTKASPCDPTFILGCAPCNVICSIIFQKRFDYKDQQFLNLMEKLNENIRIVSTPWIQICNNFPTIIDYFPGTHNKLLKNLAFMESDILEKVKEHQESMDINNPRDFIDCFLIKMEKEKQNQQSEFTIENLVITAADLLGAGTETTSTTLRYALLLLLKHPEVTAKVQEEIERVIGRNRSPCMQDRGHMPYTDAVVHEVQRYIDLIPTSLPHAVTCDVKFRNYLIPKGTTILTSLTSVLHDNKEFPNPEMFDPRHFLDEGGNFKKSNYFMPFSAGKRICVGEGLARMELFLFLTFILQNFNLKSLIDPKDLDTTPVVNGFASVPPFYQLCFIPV
CYP2C19 inhib = human CYP2C19 inhibition | P33261 | CYP2C19 Supersomes, luciferin-H EGE luminescence, 30 min | inhibition, % at 5 µM | 96,000 tested, 21% active | AID 778;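 active means CYP2C19 inhibition above a set limit at 5 µM in the primary screen, cut at about 50% in these data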;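 further: plate controls were negative control wells for no effect and 2.5 mM tranylcypromine positive control for full effect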
Starred values were filed as active, the others as inactive; · = not tested or not shown.

SMILES	Cav3 T inh	CYP2C9 inhib	CYP2C9 act	CYP2C19 activ	CYP2C19 inhib
COCCSc1ccccc1C(=O)Nc1ccc2c(c1)OCCO2	-0.23	13	0.9	0.9	12
O=C(NCc1ccccc1)N(Cc1cc2cc3c(cc2[nH]c1=O)OCO3)CC1CCCO1 (configuration not stated)	-0.51	0	1	0.9	8
COC(=O)C1=C(C(=O)OC)[N+]2=C3N(C(=O)NC2(C)C)[C@H](CO)C[C@@]32c3ccccc3N(Cc3ccccc3)[C@@H]12	-1.6	·	·	·	·
Oc1ccc(/C=N/n2c3ccccc3c3ccccc32)cc1	-1.5	73*	0.3	0.8	20
Cc1cc(C)cc(-n2nnnc2-c2cn(C)nc2C(F)(F)F)c1	0.62	20	0.8	0.3	75*
COc1ccc(OC)c(CCNC(=O)CC2Oc3ccccc3NC2=O)c1 (configuration not stated)	-0.14	-8	1.1	0.5	50*
CCOC(=O)C1=C(c2ccccc2)OC(N)=C(C#N)C1c1ccco1 (configuration not stated)	-1.4	16	0.8	0.8	25
Cc1ccc2oc3c(c(=O)c2c1)C(c1cccs1)N(CCCN(C)C)C3=O (configuration not stated)	0.82	6	0.9	1	-4
COc1cc2c(cc1OC)C(c1cc(OC)c(OC)c(OC)c1)NCC2 (configuration not stated)	0.18	·	·	·	·
Clc1ccc(CNC2CCCC2)cc1	-0.43	19	0.8	0.2	78*
Cc1ccc2c(c1)COc1c3ccc(C(=O)NC(C)C)cc3nn1-2	-0.96	·	·	·	·
COc1cc2c(C)nc(C)c(C#N)c2cc1OC	0.011	0	1	1.1	-6
O=C(NC1=NCCS1)c1ccc(Cl)c(S(=O)(=O)N2CCCCC2)c1	0.0036	36	0.6	0.6	43
O=C(Cn1nnc(-c2cccs2)n1)OC1CCCCC1	-1.7	37	0.6	0.7	28
CC1(C)C(=O)Nc2ccccc2N1C(=O)COc1ncnc2c(Cl)cc(Cl)cc12	-3.5	49	0.5	0.2	77*
C/C(=N\NC(=O)C(C)Oc1ccc([N+](=O)[O-])cc1)c1ccccn1 (configuration not stated)	·	-31	1.3	0.3	68*
O=C(Cn1cccc1)Nc1ccc(OC(F)(F)F)cc1	-0.55	18	0.8	0.5	51*
Cc1ccc(-c2nc(C(=O)NC3CCCCCC3)no2)cc1	-3.1	·	·	·	·
COc1ccc(C(=O)NC(Nc2ccccc2)C(Cl)(Cl)Cl)cc1 (configuration not stated)	-1.6	85*	0.2	0.6	36
COc1cccc(Nc2nc(=O)[nH]nc2C)c1	-0.014	-12	1.1	1.1	-12
CNC(=O)COC(=O)c1cc(NC(=O)c2ccco2)c(OC)c(OC)c1	1.1	54*	0.5	1	4
O=c1[nH][nH]cc1C=Nc1ccccc1O	1.8	10	0.9	1	5
CCN(CC)c1nc(=S)nc(NC(C)(C)C)[nH]1	0.3	5	0.9	1	-2
CCOC(=O)C1=C(NC#N)OC(C)=C(C)C1c1ccc(O)cc1 (configuration not stated)	0.71	70*	0.3	0	96*
Cc1csc(NC(=O)C(CC(C)C)NS(=O)(=O)c2ccc3c(c2)oc(=O)n3C)n1 (configuration not stated)	·	55*	0.4	0.6	36
SMILES	Cav3 T inh	CYP2C9 inhib	CYP2C9 act	CYP2C19 activ	CYP2C19 inhib
COc1ccc(C(=O)Nc2ccc3c4c(cccc24)CC3)cc1	-2.1	-125	2.2*	1	3
COCCOC(=O)C1=C(C)OC(N)=C(C#N)C1c1ccc2c(c1)OCO2 (configuration not stated)	1.3	68*	0.3	0.2	80*
CCCN1/C(=C(/C#N)C2=NS(=O)(=O)c3ccccc32)N(C)c2ccccc21	0.31	0	1	0.9	15
COc1cccc(C2CC(=O)Nc3cc4c(cc32)OCCO4)c1OC(C)C (configuration not stated)	-2.5	63*	0.4	0.5	49
Cc1ccccc1NC(=O)c1cc(N)ccc1N1CCCCC1	-2.1	86*	0.1	0	98*
COc1ccc(CNC(=O)Cn2nc(-c3ccc4c(c3)OCCO4)ccc2=O)cc1	0.12	60*	0.4	0.7	26
COCCOC(=O)c1c(C)oc2ccc(NS(=O)(=O)c3ccccc3)cc12	-2.8	65*	0.3	0.4	63*

Screening data: PubChem BioAssay, several laboratories
